{"source": "PubChem BioAssay (EPA / NIEHS)", "note": "Calls of active or inactive are those of the source. The calls were made as follows: active = hit-call score of the fitted dose curve at least 0.9, where 1 is the maximum; inactive = score below 0.9."}
{"molecular_target": "X-box-binding protein 1 (Homo sapiens) (UniProt P17861)", "sequence (P17861 whole entry, looked up)": "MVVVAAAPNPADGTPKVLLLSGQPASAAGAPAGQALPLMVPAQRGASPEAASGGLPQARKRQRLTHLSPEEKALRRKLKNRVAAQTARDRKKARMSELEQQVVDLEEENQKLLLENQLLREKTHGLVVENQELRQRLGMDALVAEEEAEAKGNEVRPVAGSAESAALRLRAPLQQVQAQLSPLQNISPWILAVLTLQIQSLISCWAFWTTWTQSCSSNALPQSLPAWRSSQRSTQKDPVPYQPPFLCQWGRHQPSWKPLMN", "assay": "ATG_Xbp1_CIS: Attagene CIS-FACTORIAL HepG2 Assay for human X-box Binding Protein 1 (XBP1) (AID 2282972)", "conditions": "HepG2 XBP1 cis-element reporter, Attagene multiplex; actives raise or lower the signal", "how_it_was_run": "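After a 24-hour chemical exposure of HepG2 cells carrying cis-regulated reporters, reporter mRNA levels are assessed. Quantification uses RT-PCR, 6-FAM labelling and capillary electrophoresis. Gain- or loss-of-signal is fitted against DMSO.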"}
{"compound": "Cc1cc(O)c(C(C)(C)C)cc1C(C)(C)C", "outcome": "inactive"}
{"compound": "Cc1ccc(O)c(-n2nc3ccccc3n2)c1", "outcome": "inactive"}
{"compound": "CC1CCCCC1", "outcome": "inactive"}
{"compound": "CN(N=O)C(=O)N[C@@H]1[C@@H](O)[C@H](O)[C@@H](CO)O[C@@H]1O", "outcome": "inactive"}
{"compound": "C=CC(=O)OCC(F)(F)C(F)(F)C(F)(F)C(F)(F)C(F)(F)C(F)(F)C(F)(F)C(F)F", "outcome": "inactive"}
{"compound": "Cc1ccc([N+](=O)[O-])c(C)c1", "outcome": "inactive"}
{"compound": "CCCCC(CC)COC(=O)c1ccc(N(C)C)cc1", "note": "(centres undefined)", "outcome": "inactive"}
{"compound": "CC1=CCC(=O)O1", "outcome": "inactive"}
{"compound": "CCCCOC(=O)C(C)O", "note": "(centres undefined)", "outcome": "inactive"}
{"compound": "CCC/C=C/CO", "outcome": "inactive"}
{"compound": "CC(O)C#CC(C)O", "note": "(centres undefined)", "outcome": "inactive"}
{"compound": "CN1CN(C)CN(C)C1", "AC50": "169 µM (active)"}
{"compound": "CC(C)(C)C(=O)C1C(=O)c2ccccc2C1=O", "outcome": "inactive"}
{"compound": "OCCCCl", "outcome": "inactive"}
